# Bioassay records from PubChem.
# TLR4 MyD88 comp – inhibitors of human TLR4-MyD88 binding | inhibition, % at 8.4 µM | O00206+Q99836 | AID 861 | actives 0.18% (n = 200,000) | HeLa CL3-4 TLR4/MyD88 BLA complementation, FRET ratio; in the data active = inhibition above about 25%;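 also: 0% = vehicle and 100% = reference inhibitor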
# NOD2-RIPK2 inh – NOD2-RIPK2 protein interaction inhibition. O43353. CHO BLA complementation NOD2-RIPK2, CCF4 ratio. inhibition, % at 4.98 µM. actives 0.38% (n = 360,000); in the data active = inhibition above about 21%;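 also: 0% = vehicle only and 100% = reference blocker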
# TLR9-MyD88 inh – TLR9-MyD88 interaction inhibition; Q9NR96+Q99836; CHO BLA complementation TLR9-MyD88, CCF4 FRET ratio; AID 504734; actives 0.21% (n = 340,000); inhibition, % at 4.98 µM;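 active = inhibition above the mean over all tested compounds plus 3 SD, cut at about 21% in these data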;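 also: 0% = DMSO only wells and 100% = clavulanate BLA inhibitor control wells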
# ABHD5-PLIN5 inh – ABHD5-PLIN5 protein interaction inhibition. Q00G26+Q8WTS1. Split G. princeps luciferase complementation, luminescence, 4 h. inhibition, % at 4 µM. actives 0.78% (n = 360,000). AID 602281;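 active = inhibition above the mean inhibition across every tested compound plus 3 SD, cut at about 22% in these data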;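 also: 0% = DMSO only wells and the 100% control is not disclosed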
# rCAG RNA binder – r(CAG) repeat RNA binding; TO-PRO-1 dye displacement fluorescence; inhibition, % at 3 µM; actives 1.3% (n = 370,000);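 active = inhibition above the plate cutoff, the mean of all test compounds on that plate plus 3 SD, cut at about 35% in these data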;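 also: 0% = DMSO alone and 100% = 100 µM mitoxantrone as full dye displacement; higher means more dye released from RNA so lower well fluorescence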
# PRMT1 inh – PRMT1 (human) inhibition, primary screen; actives 1.3% (n = 370,000); recombinant PRMT1, activity-based probe fluorescence polarization; Q99873; inhibition, % at 2.79 µM;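 active = inhibition above about 21% made by adding two undisclosed values, limit read from the data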
# rCAG binder conf – r(CAG) RNA repeat binding, confirmation. shares compounds with rCAG RNA binder. TO-PRO-1 dye displacement fluorescence. inhibition, % at 3 µM. actives 70% (n = 4,300);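 active = inhibition above a per-plate cutoff, the mean inhibition of sample wells plus 3 SD, cut at about 35% in these data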;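 also: loss of TO-PRO-1 fluorescence as compound displaces dye from 1x1 AA loop RNA; 0% = DMSO only wells and 100% = 100 µM mitoxantrone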
# dCAG dye counter – disrupts DNA CAG TO-PRO-1 complex, flagging rCAG hits. shares compounds with rCAG RNA binder. d(CAG) DNA oligo TO-PRO-1 dye displacement, fluorescence. inhibition, % at 3 µM. actives 94% (n = 4,300). AID 652068;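 active = inhibition above its plate's cutoff, the mean test-well inhibition plus 3 SD, cut at about 4.8% in these data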;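 also: 0% = DNA dye mix with DMSO and 100% = 100 µM mitoxantrone; hits displace the dye from DNA and so lower well fluorescence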
# An asterisk follows results filed as active; x = no result shown. Most compounds without a hit are left out; they make up all but 3.3% or so of the library.
SMILES,TLR4 MyD88 comp,NOD2-RIPK2 inh,TLR9-MyD88 inh,ABHD5-PLIN5 inh,rCAG RNA binder,PRMT1 inh,rCAG binder conf,dCAG dye counter
CSc1sc(C(=O)O)c2c1C(=O)CC(C)(C)C2,x,7,6,4,3,6,x,x
Cc1cc(N)n(-c2ccc(Oc3ccccc3)c(S(=O)(=O)O)c2)n1,7,2,4,-1,59*,2,42*,9.7*
O=C(Nc1ccc2c(c1)OCCO2)C(C1CC1)n1c(=O)c(-c2ccco2)nc2ccccc21 (stereo not given),x,-2,x,2,18,13,x,x
Cc1cc(OC(C)C(=O)NC(Cc2c[nH]c3ccc(O)cc23)C(=O)O)c2c(C)c(C)c(=O)oc2c1 (stereo not given),x,3,-2,-7,13,-2,x,x
COc1ccc(C2/C=C\CN(Cc3ccc(N(C)C)cc3)CC(=O)N2Cc2ccc(F)cc2)cc1 (stereo not given),x,-1,-2,3,-4,-1,x,x
Cc1ccc(S(=O)(=O)N(C)C)cc1NC(=O)COC(=O)c1ccc2c(c1)OCCO2,18,0,-11,-10,-3,-5,x,x
COC(=O)C1=C(C)OC(N)=C(C#N)C1c1ccccc1 (stereo not given),-6,-9,3,-5,-1,1,x,x
Cc1c(Cl)cccc1NC(=O)CSc1nnnn1C,x,-1,-4,6,1,1,x,x
O=C(NC1CC1)c1c[nH]c2ccc(S(=O)(=O)Nc3cccc(C(F)(F)F)c3)cc2c1=O,-8,-4,7,1,36*,1,30,6.0*
CC1(C)OC(=O)C=C[C@]2(C)[C@H]3CC[C@@]4(C)[C@H](c5ccoc5)OC(=O)[C@H]5O[C@]54[C@]3(C)C(=O)C[C@@H]12,x,-5,-4,4,-4,0,x,x
O=C(CSc1ccc2ccccc2c1)Nc1ccc(S(=O)(=O)Nc2nccs2)cc1,-6,-2,5,-7,74*,-4,71*,36*
Cc1ccc(C(=O)/C=C/c2ccc3c(c2)OCO3)o1,3,-11,3,21,6,1,x,x
